The supplement of paper PMC12350171
Counter-ions that a name gives are not always drawn. A number with no mark means an inactive call.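 How the source made its calls: active = AUC significantly below DMSO controls by Student t-fit with adjusted P under 0.01; inactive = not significantly reduced.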

System: Haemophilus parainfluenzae
Assay: growth AUC normalised to DMSO control (fraction of control); higher = less growth inhibition, active = hit call of the paper
Conditions: 20 µM
Procedure, shortened: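 Pathogens passaged twice anaerobically were inoculated at a starting OD578 of 0.01 into pre-reduced mGAM plates with drug at 20 μM and 1% DMSO, sealed with breathable membranes. Haemophilus parainfluenzae medium was supplemented with hemin and NAD. OD578 was read hourly for 24 h, with three biological replicates. Growth-curve AUC was computed by the trapezoidal rule up to the exponential-to-stationary transition and normalised to DMSO controls on the same plate.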

SMILES	growth AUC normalised to DMSO control
CC1COc2c(N3CCN(C)CC3)c(F)cc3c(=O)c(C(=O)O)cn1c23 (centres undefined) [Ofloxacin]	0.0492 (active)
CC[C@H](c1ccc(O)cc1)[C@@H](CC)c1ccc(O)cc1 [Hexestrol]	0.984
NC[C@@H]1O[C@H](O[C@H]2[C@@H](O)[C@H](O[C@@H]3[C@@H](O)[C@H](N)C[C@H](N)[C@H]3O[C@H]3O[C@H](CO)[C@@H](O)[C@H](O)[C@H]3N)O[C@@H]2CO)[C@H](N)[C@@H](O)[C@@H]1O [Paromomycin sulfate]	0.88
O=C(CCCCCCC(=O)Nc1ccccc1)NO [Vorinostat]	1.07
CCN(CC)CCNC(=O)c1ccc(N)cc1 [Procainamide hydrochloride]	0.983
Cc1c(Cl)cccc1Nc1ncccc1C(=O)O [Clonixin lysinate]	1.06
Nc1ccn([C@@H]2CS[C@H](CO)O2)c(=O)n1 [Lamivudine]	0.999
CC(C)c1c(C(=O)Nc2ccccc2)c(-c2ccccc2)c(-c2ccc(F)cc2)n1CC[C@@H](O)C[C@@H](O)CC(=O)O [Atorvastatin]	0.996
CO/N=C(\C(=O)N[C@@H]1C(=O)N2C(C(=O)O)=C(COC(N)=O)CS[C@H]12)c1ccco1 [Cefuroxime sodium salt]	0.0255 (active)
CCC1(c2ccccc2)C(=O)NCNC1=O [Primidone]	0.953
CC(=O)NC[C@H]1CN(c2ccc(N3CCOCC3)c(F)c2)C(=O)O1 [Linezolid]	0.582 (active)
C=CC[N@@+]12CC[C@@]34c5ccccc5N5/C=C6/[C@H]7C[C@H]8[C@@]9(CC[N@@+]8(CC=C)C/C7=C/CO)c7ccccc7N(/C=C(/[C@@H](C[C@@H]31)/C(=C\CO)C2)[C@H]54)[C@@H]69 [Alcuronium chloride]	1
CC(C)(C(=O)O)c1ccc(C(O)CCCN2CCC(C(O)(c3ccccc3)c3ccccc3)CC2)cc1 (centres undefined) [Fexofenadine hydrochloride]	1.01
O=C(O)[C@H]1/C(=C/CO)O[C@@H]2CC(=O)N21 [Clavulanate potassium salt]	1.06
COc1ccccc1OCC(O)CO (centres undefined) [Guaifenesin]	1.04
CCCCNc1ccc(C(=O)OCCN(C)C)cc1 [Tetracaine hydrochloride]	1.16
CN1CCC(OC(c2ccccc2)c2ccccc2)CC1 [Diphenylpyraline hydrochloride]	0.996
C[N+](C)(C)CCCCCC[N+](C)(C)C [Hexamethonium dibromide dihydrate]	0.852
CC(=O)SCC(Cc1ccccc1)C(=O)NCC(=O)OCc1ccccc1 (centres undefined) [Racecadotril]	0.986
COc1c2occc2c(OC)c2c(=O)cc(C)oc12 [Khellin]	0.993

SMILES	growth AUC normalised to DMSO control
COc1ccc(C2CNC(=O)C2)cc1OC1CCCC1 (centres undefined) [Rolipram]	0.952
CC(C)(C)NC[C@H](O)COc1cccc2c1CCCC2=O [(-) Levobunolol hydrochloride]	0.989
CCOC(=O)[C@H](CCc1ccccc1)N[C@@H](C)C(=O)N1[C@H](C(=O)O)C[C@@H]2CCC[C@@H]21 [Ramipril]	1.02
CN(C)CCC=C1c2ccccc2CCc2ccccc21 [Amitryptiline hydrochloride]	0.958
C=C(CC)C(=O)c1ccc(OCC(=O)O)c(Cl)c1Cl [Ethacrynic acid]	1.02
CC(N)C12CC3CC(CC(C3)C1)C2 (centres undefined) [Rimantadine hydrochloride]	0.933
COc1cc(C)nc(-n2nc(C)cc2OC)n1 [Epirizole]	0.999
Cc1cc(NC(=O)C2=C(O)c3ccccc3S(=O)(=O)N2C)no1 [Isoxicam]	0.991
CC(C)NCC(O)COc1ccc(CCOCC2CC2)cc1 (centres undefined) [Betaxolol hydrochloride]	0.988
Nc1nc2c(ncn2COCCO)c(=O)[nH]1 [Acyclovir]	1.01
CC(C)CC(=O)N[C@H](C(=O)N[C@H](C(=O)N[C@@H](CC(C)C)[C@@H](O)CC(=O)N[C@@H](C)C(=O)N[C@@H](CC(C)C)[C@@H](O)CC(=O)O)C(C)C)C(C)C [Pepstatin A]	1.07
CCCCC(C)(O)C/C=C/[C@H]1[C@H](O)CC(=O)[C@@H]1CCCCCCC(=O)OC (mixture of isomers) [Misoprostol]	1.02
C=C1C[C@H]2[C@@H]3C=C(C)C4=CC(=O)CC[C@]4(C)[C@H]3CC[C@]2(C)[C@@]1(OC(C)=O)C(C)=O [Melengestrol acetate]	1.06
O=C(O)c1ccccc1OP(=O)(O)O [Fosfosal]	0.998
Cc1cc(C(C)(C)C)cc(C)c1CC1=NCCN1 [Xylometazoline hydrochloride]	0.996
OCCN1CCN(CCCN2c3ccccc3C=Cc3ccccc32)CC1 [Opipramol dihydrochloride]	0.911
N[C@@H](C(=O)N[C@@H]1C(=O)N2C(C(=O)O)=C(Cl)CS[C@H]12)c1ccccc1 [Cefaclor hydrate]	0.97
CC(=O)c1ccc(S(=O)(=O)NC(=O)NC2CCCCC2)cc1 [Acetohexamide]	0.971
CC=C(C)C(=O)OC1C(OC(C)=O)C2(CO)C(O)CC3(C)C(=CCC4C5(C)CCC(OC6OC(C(=O)O)C(OC7OC(CO)C(O)C(O)C7O)C(O)C6OC6OC(CO)C(O)C(O)C6O)C(C)(CO)C5CCC43C)C2CC1(C)C (stereo not drawn) [Beta-Escin]	1.01
